High-throughput results from PubChem.
Shown are actives, neighbours in structure and some others; about 3.1% of the full set was active somewhere.
RAD54 inh – blocks human RAD54 Holliday junction branch migration. Q92698. inhibition, % at 10.4 µM. actives 0.14% (n = 360,000). FAM/BHQ fluorescence;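 active = mean normalized replicate activity at least 40 and at least half of replicates scoring 40 or more; inconclusive = only one of the two criteria met; inactive = mean below 40 and under half of replicates reaching 40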;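 note: 0% = median of neutral control wells and 100% = median of positive control wells; inhibitors cause a drop in the FAM fluorescence signal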
INS-1E GSIS act – primary screen for activators of insulin secretion dependent on glucose, INS-1E cells, GLuc reporter luminescence; actives 0.61% (n = 370,000); INS-1E GLuc reporter insulin secretion, 2-3 h; activation, % at 16.6 µM; AID 743287;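 active = lowest replicate activation of at least 40%, so every replicate reaches that level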;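 note: 0% = median of neutral control wells and 100% = median of IBMX positive control wells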
RAD52 inh – RAD52 (human) annealing inhibition. recombinant RAD52 DNA annealing, FRET fluorescence. inhibition, % at 18.7 µM. actives 0.46% (n = 360,000);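 active = every replicate showing at least 50% inhibition; inconclusive = mean inhibition at least 50% but not in every replicate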
DENV2 CPE rescue – inhibitors of DENV2 cytopathic effect; DENV2-infected cells, cytopathic effect rescue, plate reader; CPE inhibition, % at 9.99 µM; actives 1.7% (n = 350,000); AID 651640; in the data active = CPE inhibition above about 20%, passing the limit was not always enough; inconclusive = no clear call, values can overlap the other calls; tested in BHK-21 cells;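 note: 0% = median of neutral control wells and 100% = median of positive control wells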
AF4-AF9 inh – inhibitors of human MLL-AF4/AF9 interaction; P42568; AID 651704; AlphaScreen, biotin-AF4 peptide binding to FLAG-AF9; actives 0.47% (n = 350,000); inhibition, % at 10 µM;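 active = every replicate reaching a set inhibition limit, whatever the replicate mean, cut at about 25% in these data; inconclusive = mean inhibition reaches that limit but some replicates miss it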;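 note: 0% = plate neutral control median and 100% = total signal loss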
Target sequence (P42568 whole entry, looked up): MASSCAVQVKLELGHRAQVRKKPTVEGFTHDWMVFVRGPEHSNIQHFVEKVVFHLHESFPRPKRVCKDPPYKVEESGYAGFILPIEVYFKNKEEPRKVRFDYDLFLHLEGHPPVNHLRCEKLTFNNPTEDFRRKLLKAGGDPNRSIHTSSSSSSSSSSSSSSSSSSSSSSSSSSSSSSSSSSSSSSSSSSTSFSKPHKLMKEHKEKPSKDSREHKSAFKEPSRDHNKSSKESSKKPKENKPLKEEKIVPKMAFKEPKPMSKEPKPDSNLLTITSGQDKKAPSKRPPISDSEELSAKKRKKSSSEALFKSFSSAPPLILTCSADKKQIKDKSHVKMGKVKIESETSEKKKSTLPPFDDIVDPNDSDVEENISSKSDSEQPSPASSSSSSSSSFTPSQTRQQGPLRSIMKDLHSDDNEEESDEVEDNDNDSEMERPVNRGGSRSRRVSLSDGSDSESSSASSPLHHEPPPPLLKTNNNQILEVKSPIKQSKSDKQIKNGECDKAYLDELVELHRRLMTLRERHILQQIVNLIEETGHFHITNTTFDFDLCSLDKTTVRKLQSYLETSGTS
dFosB act – enhances mouse delta FosB homodimer DNA binding; purified delta FosB, TAMRA-CDK5 oligo fluorescence polarization; percent of positive-control signal above neutral wells; activation, % at 25 µM; actives 0.99% (n = 340,000);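 active = mean activation above about 17%, with every replicate also reaching it, limit read from the data, passing the limit was not always enough; inconclusive = only one of the two conditions met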
Numbers without * were called inactive; u = inconclusive; x = not tested or not shown; ! = not active in a repeat.

SMILES | RAD54 inh | INS-1E GSIS act | RAD52 inh | DENV2 CPE rescue | AF4-AF9 inh | dFosB act
N/C(=N\OC(=O)c1ccccc1Br)c1cccc([N+](=O)[O-])c1 | 9.2 | 41.1* | -10.6 | 16.1 | -0.9 | 2.1
COC(=O)c1cc(=O)n(-c2ccc(F)cc2)c(=Nc2ccc(F)cc2)s1 | -5.0 | 20.8 | -13.0 | 2.6 | 26.6* | -9.4
O=C(C[C@@H]1C[C@H]2c3cc(NC(=O)NC4CCCC4)ccc3O[C@H]2[C@H](CO)O1)NCc1ccc2c(c1)OCO2 | -5.9 | -12.7 | -8.0 | -5.7 | 2.5 | x
COc1ccc(C(=O)N2CCN(C3CCCCC3)CC2)cc1OC | 2.0 | -1.1 | -14.3 | 31.2* | -26.0 | 5.1
O=C(C1CC1)N1[C@@H](CO)[C@@H]2c3ccccc3NC[C@@H]21 | -5.5 | 4.2 | -9.5 | 94.6* | -1.3 | x
C[C@H]1CN([C@@H](C)CO)C(=O)c2cccc(NC(=O)c3nc4ccccc4s3)c2O[C@@H]1CN(C)Cc1ccncc1 | 8.5 | -19.1 | -5.4 | -13.0 | 4.8 | x
C[C@@H]1CN([C@H](C)CO)C(=O)c2cc(N(C)C)ccc2O[C@H]1CN(C)Cc1ccc(Cl)c(Cl)c1 | 7.0 | -40.6 | -2.5 | 4.7 | 28.4* | x
CCN1CCN(Cc2ccc(NC(=O)c3ccc(C)c(NC(=O)N4CCNC4=O)c3)cc2C(F)(F)F)CC1 | -6.6 | -7.9 | -1.1 | 119.7*! | 4.4 | -34.0
CO[C@H]1CN(C)C(=O)c2cc(NC(=O)Nc3cc(F)ccc3F)ccc2OC[C@H](C)N(C(=O)c2cnccn2)C[C@@H]1C | 6.9 | -7.3 | -6.0 | -0.2 | 1.6 | x
C[C@H](CO)N1C[C@H](C)[C@@H](CN(C)C(=O)Cc2ccccc2)OCCCC[C@H](C)Oc2ccc(NS(=O)(=O)c3ccc(F)cc3)cc2C1=O | 6.0 | -16.6 | x | 126.1* | x | x
C[C@H](CO)N1C[C@H](C)[C@@H](CN(C)S(=O)(=O)c2ccc(F)cc2)Oc2ccc(NC(=O)CCCCCC(=O)Nc3ccccc3N)cc2C1=O | x | 11.4 | -40.2 | 25.6* | -2.4 | x
O=C(NCCC1=CCCCC1)C1CCN(c2nc3ccccc3o2)CC1 | 2.1 | x | x | x | x | -4.1
COc1cccc(S(=O)(=O)Nc2ccc3c(c2)OC[C@H](C)N(Cc2ccccc2F)C[C@@H](C)[C@@H](OC)CN(C)C3=O)c1 | x | -23.6 | x | x | x | x
C[C@@H]1CN([C@@H](C)CO)C(=O)Cc2cc(NS(=O)(=O)c3ccc(Cl)cc3)ccc2O[C@H]1CN(C)C(=O)NC1CCCCC1 | 1.8 | -22.8 | 0.4 | -13.6 | -2.2 | x
CCC(=O)N1CC2(CCN(Cc3ccc(Cl)cc3)CC2)c2c([nH]c3cc(OC)ccc23)[C@@H]1CO | x | -10.0 | x | -9.3 | 26.1* | x
O=C(NCCN1CCOCC1)C1CCN(c2nc3ccccc3o2)CC1 | 3.0 | 8.1 | -10.4 | x | 40.3* | 3.1
O=C(Nc1ccc(F)cc1)N1CC(=O)N2[C@H](CO)[C@H](c3ccc(C4=CCCC4)cc3)[C@H]2C1 | x | -12.4 | 5.8 | 1.6 | -1.7 | x
COCC(=O)N1C[C@@H]2[C@H](c3ccccc31)[C@H](CO)N2C(=O)Nc1ccccc1Cl | 4.0 | 9.4 | -2.9 | 26.5* | -2.2 | x
NC(=O)CC(NC(=O)Cc1ccc(Br)cc1)c1ccc(NC2CCN(Cc3ccccc3)CC2)c([N+](=O)[O-])c1 (stereo not drawn) | -7.5 | -2.2 | 9.9 | -3.4 | -13.6 | -7.3
COCC(=O)N1CC2(C1)[C@@H](c1ccccc1)[C@@H](CO)N2C(=O)c1ccncc1 | x | 22.0 | -7.6 | 30.4* | -2.3 | x
O=[N+]([O-])c1c(NCCO)cc(N2CCC3(CC2)OCCO3)c2nonc12 | -4.3 | 21.8 | x | x | x | -3.4
C[C@@H]1CN([C@@H](C)CO)C(=O)Cc2cc(NC(=O)C3CCCCC3)ccc2O[C@@H]1CN(C)Cc1ccc(C(F)(F)F)cc1 | 1.6 | -25.1 | 4.6 | -2.1 | 0.7 | x
CC(=O)N1[C@@H](CO)[C@@H](c2ccc(C3=CCCC3)cc2)C12CN(C(=O)NC(C)C)C2 | x | 4.4 | -15.1 | 40.6* | -1.8 | x
Cc1ccc(C(=O)Nc2ccc(N3CCN(C)CC3)cc2)cc1C | -7.6 | 8.1 | 6.6 | 26.8* | 3.2 | -0.2
C[C@H](CO)N1C[C@H](C)[C@H](CN(C)C(=O)Nc2ccc(C(F)(F)F)cc2)Oc2ccc(NC(=O)Nc3ccc(F)cc3)cc2CC1=O | 1.7 | -30.2 | x | u | x | x
SMILES | RAD54 inh | INS-1E GSIS act | RAD52 inh | DENV2 CPE rescue | AF4-AF9 inh | dFosB act
COCCn1c(C(=O)N2CCCC2)cc2c1C[C@H]1CN(C(=O)c3ccccc3)[C@@](Cc3ccc(F)cc3)(C(=O)OC)[C@@H]21 | x | -10.9 | -9.2 | 63.9* | 6.2 | x
COc1cccc(S(=O)(=O)N2CC3(CN(C(=O)Nc4ccc(F)cc4)[C@H](CO)c4[nH]c5cc(OC)ccc5c43)C2)c1 | x | -9.1 | x | 127.6* | 1.3 | x
C[C@@H]1CCCCO[C@H](CN(C)C(=O)C2CCCCC2)[C@H](C)CN([C@H](C)CO)C(=O)c2cc(NS(=O)(=O)c3ccc(Cl)cc3)ccc2O1 | -1.5 | -1.9 | 17.9 | 38.6* | 4.5 | x
O=C(O)CCCCC1SCC2NC(=O)NC21 (stereo not drawn) | 1.0 | 15.0 | -2.2 | -2.1 | 70.3* | 1.5
COc1ccc(S(=O)(=O)Nc2ccc3c(c2)C(=O)N([C@H](C)CO)C[C@H](C)[C@H](CN(C)Cc2ccncc2)OCCCC[C@@H](C)O3)cc1 | 4.1 | 5.3 | 4.9 | 21.7* | -1.7 | x
CCOc1ccc(/C=C2\SC(=S)N(CCC(=O)Nc3cccc(C(=O)O)c3)C2=O)cc1 | 1.0 | 15.1 | -12.6 | 31.9* | u | -10.4
COc1ccc(CCNC(=O)CNC(=O)c2nn(-c3ccc(OC)c(OC)c3)c(=O)c3ccccc23)cc1OC | 4.9 | 18.1 | 4.0 | 2.1 | 0.3 | -0.8
COc1ccc(COCC23N=C4SCC(=O)N4[C@H](c4ccccc4O2)[C@H]3CO)cc1 | -0.9 | x | 1.2 | 25.7* | -1.6 | x
CN(C)C(=O)c1ccc(-c2ccc([C@@H]3[C@@H](CO)N4C(=O)CN(C(=O)C5CC5)C[C@H]34)cc2)cc1 | x | 9.8 | 4.0 | 10.7 | 16.6 | x
CCOc1ccc(CCNC(=O)COC(=O)/C=C/c2ccc(OC)c(OC)c2)cc1OCC | -0.6 | 3.1 | -6.2 | u | 5.0 | -7.2
O=C(NC1CCCCC1)C(c1ccc(O)c(O)c1)N(C(=O)Cn1nnc2ccccc21)c1cccc(O)c1 (stereo not drawn) | x | -9.1 | -13.4 | 8.0 | -1.1 | 32.0*
CNC[C@@H]1Oc2c(NS(=O)(=O)c3cccs3)cccc2C(=O)N([C@@H](C)CO)C[C@H]1C | 0.8 | 12.4 | 6.5 | -15.2 | -11.7 | x
O=C(C1CCCCC1)N1CC2(C1)[C@@H](c1ccccc1)[C@H](CO)N2Cc1ccccc1F | x | -17.9 | -68.9 | -9.2 | -12.4 | x
C/C=C/c1ccc([C@@H]2[C@@H](CO)N(C(C)=O)C23CN(C(=O)c2ccncc2)C3)cc1 | x | -6.0 | -8.9 | 24.9* | -0.7 | x
Cc1ccc(-c2ccnc3c(Cl)c(C)nn23)cc1 | -9.0 | 3.0 | -3.7 | 8.3 | 51.1* | -3.8
CCOc1ccc(CCNC(=O)c2cc(C)on2)cc1OCC | 2.6 | 55.0* | -6.5 | 3.2 | 0.5 | -3.6
C[C@H]1CN([C@@H](C)CO)C(=O)Cc2cc(NC(=O)Nc3cccc4ccccc34)ccc2O[C@H]1CN(C)Cc1ccc2c(c1)OCO2 | 14.6 | -20.2 | 22.7 | -1.1 | 0.0 | x
COc1ccc(NC(=O)Nc2ccc3c(c2)OC[C@@H](C)NC[C@H](C)[C@H](OC)CN(C)C3=O)cc1 | x | 1.7 | 9.1 | 22.2* | 3.3 | x
